Assay outcomes (PubChem)
The list is not random: actives were taken first. Their share in the collection is about 2%.
A3G deaminase = inhibitors of human APOBEC3G DNA deaminase; Q9HC16; recombinant A3G, ssDNA deamination FAM/TAMRA fluorescence; inhibition, % at 20 µM; 330,000 tested, 0.28% active; AID 493012;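 active = inhibition of at least 40% at 20 µM, with no more than 30% in the related APOBEC3A deaminase screen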;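 note: plate controls were DMSO wells with A3G for no effect and wells lacking A3G enzyme for full effect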
NALP1 inh = inhibitors of NALP1 inflammasome in yeast. S. cerevisiae NALP1/ASC/caspase-1 growth, X-gal OD620, 72 h. inhibition, % at 10 µM. 280,000 tested, 0.61% active. AID 2071; in the data active = inhibition mostly above about 24%, no sharp cut-off; inactive = mostly below about 32%
Fh CTSL1 inh = counter-screen for PFM18AAP inhibitors: inhibitors of F. hepatica cathepsin L1. inhibition, % at 5.96 µM. recombinant F. hepatica cathepsin L1, Z-Leu-Arg-MCA fluorescence. 300,000 tested, 0.49% active;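 active = inhibition above the mean of all tested compounds plus 3 SD, set per screening campaign, cut at about 17% in these data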;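 note: 0% = plate median of test compound wells and 100% = 1 µM Z-Phe-Ala-diazomethylketone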
APOBEC3A inh = blocks human APOBEC3A ssDNA deamination | recombinant A3A, FAM/TAMRA ssDNA deamination fluorescence | AID 493011 | P31941 | inhibition, % at 20 µM | 330,000 tested, 0.41% active;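 active = at least 40% inhibition at 20 µM here, with at most 30% in a related deaminase screen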;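 note: plate controls were A3A with DMSO for no effect and wells lacking A3A enzyme for full effect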
HGIII-sPLA2 inh = Inhibits HGIII-sPLA2 liposome hydrolysis, primary screen; Q9NZ20; QFRET BODIPY PC-A2 liposome hydrolysis, fluorescence; inhibition, % at 12.2 µM; 370,000 tested, 0.56% active; AID 743126;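 active = inhibition above mean plus 3 SD of compounds lying within the high and low control bounds, cut at about 19% in these data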;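 note: 0% = median of test compound wells and 100% = no enzyme DMSO wells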
Target sequence (Q9NZ20 whole entry, looked up): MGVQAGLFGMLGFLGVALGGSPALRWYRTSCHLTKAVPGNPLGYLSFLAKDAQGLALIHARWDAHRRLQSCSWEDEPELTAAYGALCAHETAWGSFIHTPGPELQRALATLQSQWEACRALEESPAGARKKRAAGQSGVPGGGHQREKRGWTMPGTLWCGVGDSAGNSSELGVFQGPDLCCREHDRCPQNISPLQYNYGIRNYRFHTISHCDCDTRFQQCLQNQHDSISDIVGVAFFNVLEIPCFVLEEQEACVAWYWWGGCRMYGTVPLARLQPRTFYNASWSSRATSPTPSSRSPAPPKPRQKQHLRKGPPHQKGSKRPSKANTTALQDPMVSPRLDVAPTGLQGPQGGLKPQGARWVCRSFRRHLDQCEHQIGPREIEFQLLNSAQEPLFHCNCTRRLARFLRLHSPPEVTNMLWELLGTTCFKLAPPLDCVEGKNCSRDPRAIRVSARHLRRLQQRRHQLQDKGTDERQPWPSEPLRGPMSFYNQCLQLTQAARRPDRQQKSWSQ
An asterisk follows results filed as active; . = no result given.

SMILES	A3G deaminase	NALP1 inh	Fh CTSL1 inh	APOBEC3A inh	HGIII-sPLA2 inh
COc1ccc(OC)c(-n2cnc3cc(C(=O)NCCCN4CCOCC4)ccc32)c1	-1	23*	-2	-1	.
COc1ccc(C(=O)c2no[n+]([O-])c2C(=O)c2ccc(OC)cc2)cc1	-3	21	18*	-3	-4
CC(=O)NC1CCCCN(Cc2cccc(F)c2)C1=O (stereo not given)	.	.	.	.	-1
CN1CCN(c2nc(C#N)cc(-c3ccccc3)n2)CC1	-8	24*	0	-4	0
Cc1ccccc1OC(C)C(=O)N1CCN(c2ccccn2)CC1 (stereo not given)	-7	32*	3	-6	5
N#CCC[C@@H]1CC[C@]2(CCCN(C(=O)c3cccnc3)C2)O1	.	.	.	.	-1
CCCCNC(=S)Nc1ccc2nc3n(c(=O)c2c1)CCCCC3	-10	-18	-2	-6	18
Cc1ccccc1CS(=O)(=O)Cc1ccc(C(=O)Nc2c(C)cccc2C)o1	.	.	.	.	-3
C/C(=N/NC(=O)c1cccnc1)c1cccc(O)c1	.	.	.	.	11
CCCC1CCC2(CC1)CCC2OC(=S)Nc1ccc(I)cc1 (stereo not given)	.	.	.	.	3
Cc1cc(C(=O)NCCC(c2ccccc2)c2ccccc2)c(C)o1	-5	40*	1	-3	-7
O=C1N/C(=C\c2ccc(O)cc2)C(=O)c2ccccc21	2	5	108*	4	.
O=C(O)c1ccc(NC(=O)c2cccc(NC(=O)c3cccs3)c2)cc1	-4	36*	-3	-2	.
Cc1ccc(-c2cc(NC(=O)CCl)n(-c3ccccc3)n2)cc1	-2	.	75*	0	-6
CN(CC(=O)Nc1ccc(Cl)cc1)S(=O)(=O)c1cccc2cccnc12	5	37*	1	3	4
CCOC(=O)C1(Cc2ccccc2)CCN(Cc2cccc(OC)c2O)CC1	-7	-7	18*	1	-9
COc1cc(-c2c(C(=O)c3ccccc3)[nH]c(N)c2C(N)=O)ccc1O	.	.	.	.	15
CCOc1ccc(N=Nc2c(=O)[nH]n3c(C)cc(C)nc23)cc1	-4	19	-5	-5	0
Cc1cc(Br)ccc1NC(=O)CN1C(=S)NC(C)(C)CC1C (stereo not given)	-5	29*	-8	2	10
CC(c1cc(F)ccc1O)c1c[nH]c2ccccc12 (stereo not given)	.	.	.	.	-66
COc1ccccc1N1CCN(C(=O)CSc2nc3ccccc3[nH]2)CC1	19	-7	-1	25	-8
O=C(NCc1ccco1)/C(=C/C=C/c1ccccc1)NC(=O)c1ccco1	-5	-12	27*	1	3
O=C(N1CCc2[nH]c3ccccc3c2C1)C(F)(F)F	-6	4	106*	-5	-20
N#Cc1cn(Cc2ccccc2)c2ccccc12	3	27*	1	4	-7
CN(CCc1ccccn1)C(=O)c1ccc(Sc2ccccc2Cl)c([N+](=O)[O-])c1	.	.	.	.	7
SMILES	A3G deaminase	NALP1 inh	Fh CTSL1 inh	APOBEC3A inh	HGIII-sPLA2 inh
CCN1CCN(C2=C(NS(=O)(=O)c3ccc(Br)cc3)C(=O)c3ccccc3C2=O)CC1	8	7	20*	4	0
O=C(CNc1ccccc1)Nc1ccc(F)cc1	-1	28*	3	-3	-5
CCCOC(=O)c1c(NC(=O)CSc2nc(-c3ccco3)cc(C(F)(F)F)n2)sc(C(=O)OC)c1C	-4	41*	-2	2	4
COC(=O)[C@H]1C[C@@]2(N3CCCCC3)c3ccccc3N[C@H]2N1S(=O)(=O)c1ccc([N+](=O)[O-])cc1	.	.	.	.	-4
COc1ccc(S(=O)(=O)Cc2ccc(C(=O)N3CCc4ccccc4C3)o2)cc1	-4	-21	-1	3	-11
CCOc1ccc(-n2c(COc3ccccc3)nnc2SCC(=O)Nc2ccc(OCc3ccccc3)cc2)cc1	.	.	.	.	-3
O=C(c1ccco1)N1CCC(Oc2cccnc2)CC1	.	.	.	.	0
CCC1Oc2ccc(C)cc2N(CC(=O)N(Cc2ccc(C)o2)C2CCCC2)C1=O (stereo not given)	-8	9	28*	0	-6
CC(=O)NC(Cc1ccc2c(c1)OCO2)C(=O)N1CCCN(C(C)=O)CC1 (stereo not given)	.	.	.	.	11
O=C(CN1CCCc2ccccc21)NCc1ccccc1F	.	.	.	.	4
CC(C)CC(C(=O)Nn1cnnc1)N1C(=O)c2ccccc2C1=O (stereo not given)	6	26	23*	-7	-6
O=C1c2ccccc2C(=O)C12OC2c1cccc2ccccc12 (stereo not given)	5	9	62*	0	0
COc1cccc(CNC2CCC23CCC(C)CC3)c1 (stereo not given)	.	.	.	.	11
CCCCNC(=O)C[C@H]1C[C@@]2(C(=O)OC)C(=C[C@H](C(C)C)O[C@@H]2C2CC2)N(Cc2ccco2)C1=O	.	.	.	.	-8
COc1ccc(Cl)cc1C(=O)Nc1nc2ccccc2[nH]1	-2	38*	2	6	1
CN(C)c1ccc(/C=C2\CCC/C(=C\c3ccccc3)C2=O)cc1	.	29	1	.	4
COc1ccc(C#CCN(C)/C(N)=N/C(=O)OCc2ccccc2)cc1	.	.	.	.	-17
Cc1ccc(C)c(NC(=O)c2ccc(CS(=O)(=O)Cc3ccccc3C)o2)c1	.	.	.	.	-13
Cc1ccc2c(Cl)c(C)c(N3CCCCC3)nc2n1	-7	46*	3	3	-9
Cc1ccc(NC(=O)CSc2nnc(-c3cccnc3)n2Cc2ccco2)cc1C	.	.	.	.	-3
COc1ccccc1N1CCN(C(=O)CCN2C(=O)c3cccc4cccc(c34)C2=O)CC1	-2	45*	3	-1	6
COCCCNC(=O)C[C@H]1C[C@@]2(C(=O)OC)C(=C[C@H](COCc3ccccc3)O[C@@H]2C)N(Cc2ccccc2)C1=O	.	.	.	.	0
COc1cccc(Cn2cc(COC(=O)N3CCCC3)nn2)c1	.	.	.	.	12
CC(C)N(C(=S)Nc1cc(S(=O)(=O)N2CCOCC2)ccc1Cl)c1ccccc1	-1	59*	-3	-1	0
CC(C)CC(C(=O)OCC(=O)Nc1cccc(Cl)c1)N1C(=O)C2CC=CCC2C1=O (stereo not given)	-8	24	22*	5	-22
SMILES	A3G deaminase	NALP1 inh	Fh CTSL1 inh	APOBEC3A inh	HGIII-sPLA2 inh
Cc1ccc(S(=O)(=O)/N=C2/C=C(Sc3ncn[nH]3)C(=O)c3ccccc32)cc1	.	29	107*	.	.
COc1cccc(C(C(=O)NC2CCCC2)N2CCN(c3cc(C)nc4ccccc34)CC2)c1OC (stereo not given)	.	.	.	.	2
COc1ccc(N=C2S/C(=C\c3ccc(C)o3)C(=O)N2CC(C)C)cc1	-6	40*	-2	-4	-1
C=CCN1C(=O)[C@@H](CC(=O)NCCCCc2ccccc2)[C@]2(C(=O)OC)CCCCC=C12	.	.	.	.	-9
c1ccc(Cn2ccc3ccc(-c4ccc5ccn(Cc6cccc(-c7cccs7)c6)c5c4)cc32)cc1	.	.	.	.	11
O=C1C(Nc2ccccc2)=C/C(=N/S(=O)(=O)c2cccs2)c2ccccc21	.	54	82*	.	.
Cc1cccc(OCCN2CSC(=S)N(C)C2)c1	2	-8	3	2	-8
